# ChEMBL document CHEMBL3988442, “University of Dundee, Small-Polar-MMV Screening Library” (2021)
# For part of these data: Measured potencies and affinities stand elsewhere.
# Assays:
# [1] = biological target: Protein translocase subunit SecA (Escherichia coli (strain K12)) (UniProt P10408); assay: Assay to Identify E. coli SecA ATPase Inhibitors; assay type: functional; design: scale not given: direction of the effect not stated beside the values; settings: 30 µM
# [2] = biological target: T1, Ubiquitin-activating enzyme e1, putative (Leishmania donovani (strain BPK282A1)) (UniProt E9BSI1); assay: Leishmania donovani Ubiquitin Activating Enzyme (LdE1); assay type: functional; design: scale not given: direction of the effect not stated beside the values; settings: 30 µM
# T1 sequence (whole entry): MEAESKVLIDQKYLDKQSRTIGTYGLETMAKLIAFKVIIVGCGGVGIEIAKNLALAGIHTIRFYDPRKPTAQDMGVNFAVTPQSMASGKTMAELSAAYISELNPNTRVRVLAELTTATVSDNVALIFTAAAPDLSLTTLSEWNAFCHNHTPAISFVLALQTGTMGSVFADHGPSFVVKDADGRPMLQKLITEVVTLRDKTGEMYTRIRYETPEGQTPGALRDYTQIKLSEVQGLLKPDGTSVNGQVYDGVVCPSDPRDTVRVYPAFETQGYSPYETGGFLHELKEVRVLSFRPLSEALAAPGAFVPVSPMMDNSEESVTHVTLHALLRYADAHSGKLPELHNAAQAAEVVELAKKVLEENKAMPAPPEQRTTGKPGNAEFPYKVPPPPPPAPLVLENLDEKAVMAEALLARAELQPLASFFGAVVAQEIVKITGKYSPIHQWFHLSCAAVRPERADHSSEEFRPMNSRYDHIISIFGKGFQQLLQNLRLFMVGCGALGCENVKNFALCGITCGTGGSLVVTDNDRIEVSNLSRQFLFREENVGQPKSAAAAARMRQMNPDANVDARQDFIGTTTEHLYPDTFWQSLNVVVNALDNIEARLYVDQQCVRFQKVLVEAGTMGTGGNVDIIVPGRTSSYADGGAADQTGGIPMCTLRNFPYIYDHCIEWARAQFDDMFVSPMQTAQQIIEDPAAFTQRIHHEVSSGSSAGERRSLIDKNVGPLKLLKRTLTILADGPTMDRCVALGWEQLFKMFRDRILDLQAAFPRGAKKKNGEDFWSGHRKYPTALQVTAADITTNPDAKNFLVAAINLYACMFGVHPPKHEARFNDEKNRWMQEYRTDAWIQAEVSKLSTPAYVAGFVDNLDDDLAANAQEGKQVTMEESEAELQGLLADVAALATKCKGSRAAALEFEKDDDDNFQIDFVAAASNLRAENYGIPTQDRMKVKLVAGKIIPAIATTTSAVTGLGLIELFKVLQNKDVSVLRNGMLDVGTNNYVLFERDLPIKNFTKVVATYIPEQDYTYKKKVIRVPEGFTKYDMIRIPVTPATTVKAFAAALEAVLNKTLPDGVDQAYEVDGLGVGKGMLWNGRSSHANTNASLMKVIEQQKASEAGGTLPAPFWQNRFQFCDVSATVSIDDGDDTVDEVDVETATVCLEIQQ
# [3] = biological target: AMP-activated protein kinase, AMPK (Homo sapiens) (UniProt P54646+O43741+P54619+Q9UGJ0+Q9Y478+Q13131+Q9UGI9); assay: AMP-dependent Kinase enzyme assay. An in vitro enzyme assay that detects ADP turnover that is directly proportional to AMPK activity. This uses naive AMPK that is activated during the assay with MK-8722; assay type: functional; design: scale not given: direction of the effect not stated beside the values; settings: 30 µM
# [4] = biological target: Sialic acid-binding Ig-like lectin 9 (Homo sapiens) (UniProt Q9Y336); assay: Hs-Siglec9 ALPHAscreen SOP 20170721; design: scale not given: direction of the effect not stated beside the values; settings: 10 µM
# Trypanosoma cruzi = assay: Trypanosoma cruzi phosphomannomutase and mannose-1-phosphate guanylyltransferase assay; assay type: functional; design: scale not given: direction of the effect not stated beside the values; settings: 10 µM
# [5] = biological target: T2, Arginase-2, mitochondrial (Homo sapiens) (UniProt P78540); assay: in vitro enzyme assay to detect the production of urea directly proportional to the activity of Arginase II; assay type: functional; design: scale not given: in the data most compounds retested in dose-response had high values
# T2 sequence (whole entry): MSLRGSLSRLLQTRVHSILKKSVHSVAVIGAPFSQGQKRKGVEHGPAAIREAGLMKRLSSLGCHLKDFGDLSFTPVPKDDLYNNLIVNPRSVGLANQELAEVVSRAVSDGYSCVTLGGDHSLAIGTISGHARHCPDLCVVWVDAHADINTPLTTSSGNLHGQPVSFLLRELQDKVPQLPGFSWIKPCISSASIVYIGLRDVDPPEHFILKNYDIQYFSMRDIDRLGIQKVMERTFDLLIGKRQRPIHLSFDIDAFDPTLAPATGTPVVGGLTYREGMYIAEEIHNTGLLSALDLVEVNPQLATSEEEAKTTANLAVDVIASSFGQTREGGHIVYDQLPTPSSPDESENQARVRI
# [6] = biological target: T3, Proteasome subunit beta (Trypanosoma cruzi) (UniProt O96673); assay: Trypanosoma cruzi proteasome chymotrypsin-like activity (TcProtChymo) assay.; assay type: functional; design: scale not given: in the data most compounds retested in dose-response had high values; settings: 9.37 µM
# T3 sequence (whole entry): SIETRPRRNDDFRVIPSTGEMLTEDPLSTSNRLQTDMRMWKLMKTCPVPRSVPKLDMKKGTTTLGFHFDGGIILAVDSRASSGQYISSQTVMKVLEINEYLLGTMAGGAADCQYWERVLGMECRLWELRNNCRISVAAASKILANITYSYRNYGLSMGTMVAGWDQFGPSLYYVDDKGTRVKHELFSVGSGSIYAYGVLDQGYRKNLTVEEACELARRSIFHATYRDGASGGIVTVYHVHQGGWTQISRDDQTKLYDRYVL
# Homo sapiens = organism: Homo sapiens; assay: To identify inhibition of the IFN signalling (Jak-Stat) pathway via expression of an eGFP reporter gene under the control of an IFN-stimulated response element (ISRE) containing MxA promoter.; assay type: functional; design: scale not given: direction of the effect not stated beside the values; settings: 30 µM
# [7] = biological target: T4, Tyrosyl-tRNA synthetase, putative (Trypanosoma cruzi (strain CL Brener)) (UniProt Q4DSP6); assay: Trypanosoma cruzi tyrosyl tRNA synthetase (TcYRS) _High Tyrosine SOP; assay type: functional; design: scale not given: in the data most compounds retested in dose-response had high values; settings: 30 µM
# T4 sequence (whole entry): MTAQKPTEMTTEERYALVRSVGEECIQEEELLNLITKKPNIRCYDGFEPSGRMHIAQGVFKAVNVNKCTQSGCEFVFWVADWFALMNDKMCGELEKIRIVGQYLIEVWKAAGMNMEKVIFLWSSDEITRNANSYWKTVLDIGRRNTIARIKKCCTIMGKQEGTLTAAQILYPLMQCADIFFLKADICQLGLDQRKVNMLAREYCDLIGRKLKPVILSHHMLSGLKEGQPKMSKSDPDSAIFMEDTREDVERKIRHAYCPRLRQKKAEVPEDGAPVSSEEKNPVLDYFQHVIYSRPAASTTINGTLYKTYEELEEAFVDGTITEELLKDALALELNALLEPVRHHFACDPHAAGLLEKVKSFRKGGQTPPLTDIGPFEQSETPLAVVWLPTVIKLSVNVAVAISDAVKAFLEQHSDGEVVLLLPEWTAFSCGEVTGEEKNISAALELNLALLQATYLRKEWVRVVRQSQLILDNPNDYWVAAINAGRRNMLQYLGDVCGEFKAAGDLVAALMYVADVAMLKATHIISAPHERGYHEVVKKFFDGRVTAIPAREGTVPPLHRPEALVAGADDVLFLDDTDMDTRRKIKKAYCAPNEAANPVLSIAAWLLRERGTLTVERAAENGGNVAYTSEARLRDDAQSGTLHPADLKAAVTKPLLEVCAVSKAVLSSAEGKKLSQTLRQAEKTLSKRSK
# [8] = biological target: T4, Tyrosyl-tRNA synthetase, putative (Trypanosoma cruzi (strain CL Brener)); assay: Trypanosoma cruzi tyrosyl tRNA synthetase (TcYRS) SOP; assay type: functional; design: scale not given: direction of the effect not stated beside the values; settings: 30 µM
# [9] = biological target: Chromo domain-containing protein 1 (Saccharomyces cerevisiae (strain ATCC 204508 / S288c) (Baker's yeast)) (UniProt P32657); assay: ScCHD-1 Enzyme Inhibition Assay; assay type: functional; design: scale not given: in the data most compounds retested in dose-response had high values; settings: 30 µM
# [10] = biological target: T5, Methionyl-tRNA synthetase, putative (Leishmania donovani (strain BPK282A1)) (UniProt E9BF75); assay: Leishmania donovani Methionine tRNA synthetase (LdMetRS):v7. Dose response assay; assay type: functional; design: conc 80 nM, time 150 minutes
# T5 sequence (whole entry): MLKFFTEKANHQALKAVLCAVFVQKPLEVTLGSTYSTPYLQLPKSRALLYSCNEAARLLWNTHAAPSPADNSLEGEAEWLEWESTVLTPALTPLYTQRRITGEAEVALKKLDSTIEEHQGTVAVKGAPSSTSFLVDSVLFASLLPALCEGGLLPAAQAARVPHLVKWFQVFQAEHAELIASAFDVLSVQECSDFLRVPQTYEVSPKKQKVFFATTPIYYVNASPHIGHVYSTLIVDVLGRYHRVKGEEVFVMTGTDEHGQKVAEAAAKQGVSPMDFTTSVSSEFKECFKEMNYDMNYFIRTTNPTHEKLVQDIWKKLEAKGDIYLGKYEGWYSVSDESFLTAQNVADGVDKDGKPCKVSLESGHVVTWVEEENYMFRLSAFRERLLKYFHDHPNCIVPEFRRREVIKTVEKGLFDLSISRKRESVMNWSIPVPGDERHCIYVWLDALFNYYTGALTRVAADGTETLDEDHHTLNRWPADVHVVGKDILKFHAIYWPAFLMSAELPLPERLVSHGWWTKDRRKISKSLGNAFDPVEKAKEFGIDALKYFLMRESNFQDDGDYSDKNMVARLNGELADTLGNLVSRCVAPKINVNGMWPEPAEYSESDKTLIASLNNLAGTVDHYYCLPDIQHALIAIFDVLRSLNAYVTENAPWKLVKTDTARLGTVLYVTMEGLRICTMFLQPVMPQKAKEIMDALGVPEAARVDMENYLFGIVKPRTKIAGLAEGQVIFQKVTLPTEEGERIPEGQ
# Sequence of Sialic acid-binding Ig-like lectin 9 (Homo sapiens) (Q9Y336 whole entry): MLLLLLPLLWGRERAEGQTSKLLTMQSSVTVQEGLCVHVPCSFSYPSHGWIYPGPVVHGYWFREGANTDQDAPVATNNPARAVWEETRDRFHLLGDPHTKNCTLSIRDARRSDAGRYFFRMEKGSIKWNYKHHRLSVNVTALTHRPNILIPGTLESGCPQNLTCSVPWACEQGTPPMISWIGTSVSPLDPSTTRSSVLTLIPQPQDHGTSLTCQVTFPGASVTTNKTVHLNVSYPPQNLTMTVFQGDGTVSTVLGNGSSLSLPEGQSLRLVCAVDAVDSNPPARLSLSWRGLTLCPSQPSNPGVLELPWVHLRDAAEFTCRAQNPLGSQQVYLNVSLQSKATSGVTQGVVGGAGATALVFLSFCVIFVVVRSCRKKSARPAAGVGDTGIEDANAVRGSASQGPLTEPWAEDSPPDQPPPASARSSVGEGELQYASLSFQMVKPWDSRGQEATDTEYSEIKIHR
# Sequence of Protein translocase subunit SecA (Escherichia coli (strain K12)) (P10408 whole entry): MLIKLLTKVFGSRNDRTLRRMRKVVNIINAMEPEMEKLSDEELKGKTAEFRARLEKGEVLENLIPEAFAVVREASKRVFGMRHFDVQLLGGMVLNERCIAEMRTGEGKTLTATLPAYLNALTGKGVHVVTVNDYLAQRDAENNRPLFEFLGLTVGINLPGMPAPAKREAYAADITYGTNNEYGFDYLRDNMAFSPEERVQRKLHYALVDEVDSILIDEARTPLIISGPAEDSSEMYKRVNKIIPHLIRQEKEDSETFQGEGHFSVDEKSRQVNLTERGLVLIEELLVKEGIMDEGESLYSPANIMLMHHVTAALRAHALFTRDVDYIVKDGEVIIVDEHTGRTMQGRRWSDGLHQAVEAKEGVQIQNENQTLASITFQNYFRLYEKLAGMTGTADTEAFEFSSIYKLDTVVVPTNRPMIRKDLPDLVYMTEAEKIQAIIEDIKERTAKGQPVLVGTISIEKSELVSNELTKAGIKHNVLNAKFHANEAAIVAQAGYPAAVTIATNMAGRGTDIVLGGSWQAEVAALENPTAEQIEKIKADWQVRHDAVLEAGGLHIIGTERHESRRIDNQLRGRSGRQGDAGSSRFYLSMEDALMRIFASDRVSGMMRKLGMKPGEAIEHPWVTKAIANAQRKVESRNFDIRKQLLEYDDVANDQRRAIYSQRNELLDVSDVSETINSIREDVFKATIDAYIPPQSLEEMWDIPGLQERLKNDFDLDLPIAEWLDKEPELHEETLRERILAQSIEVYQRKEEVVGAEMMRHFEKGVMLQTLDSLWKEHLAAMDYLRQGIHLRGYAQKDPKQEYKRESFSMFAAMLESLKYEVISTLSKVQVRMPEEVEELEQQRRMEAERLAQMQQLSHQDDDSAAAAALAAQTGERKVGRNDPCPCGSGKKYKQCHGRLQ
# Sequence of Chromo domain-containing protein 1 (Saccharomyces cerevisiae (strain ATCC 204508 / S288c) (Baker's yeast)) (P32657 whole entry, the tested form may be a part): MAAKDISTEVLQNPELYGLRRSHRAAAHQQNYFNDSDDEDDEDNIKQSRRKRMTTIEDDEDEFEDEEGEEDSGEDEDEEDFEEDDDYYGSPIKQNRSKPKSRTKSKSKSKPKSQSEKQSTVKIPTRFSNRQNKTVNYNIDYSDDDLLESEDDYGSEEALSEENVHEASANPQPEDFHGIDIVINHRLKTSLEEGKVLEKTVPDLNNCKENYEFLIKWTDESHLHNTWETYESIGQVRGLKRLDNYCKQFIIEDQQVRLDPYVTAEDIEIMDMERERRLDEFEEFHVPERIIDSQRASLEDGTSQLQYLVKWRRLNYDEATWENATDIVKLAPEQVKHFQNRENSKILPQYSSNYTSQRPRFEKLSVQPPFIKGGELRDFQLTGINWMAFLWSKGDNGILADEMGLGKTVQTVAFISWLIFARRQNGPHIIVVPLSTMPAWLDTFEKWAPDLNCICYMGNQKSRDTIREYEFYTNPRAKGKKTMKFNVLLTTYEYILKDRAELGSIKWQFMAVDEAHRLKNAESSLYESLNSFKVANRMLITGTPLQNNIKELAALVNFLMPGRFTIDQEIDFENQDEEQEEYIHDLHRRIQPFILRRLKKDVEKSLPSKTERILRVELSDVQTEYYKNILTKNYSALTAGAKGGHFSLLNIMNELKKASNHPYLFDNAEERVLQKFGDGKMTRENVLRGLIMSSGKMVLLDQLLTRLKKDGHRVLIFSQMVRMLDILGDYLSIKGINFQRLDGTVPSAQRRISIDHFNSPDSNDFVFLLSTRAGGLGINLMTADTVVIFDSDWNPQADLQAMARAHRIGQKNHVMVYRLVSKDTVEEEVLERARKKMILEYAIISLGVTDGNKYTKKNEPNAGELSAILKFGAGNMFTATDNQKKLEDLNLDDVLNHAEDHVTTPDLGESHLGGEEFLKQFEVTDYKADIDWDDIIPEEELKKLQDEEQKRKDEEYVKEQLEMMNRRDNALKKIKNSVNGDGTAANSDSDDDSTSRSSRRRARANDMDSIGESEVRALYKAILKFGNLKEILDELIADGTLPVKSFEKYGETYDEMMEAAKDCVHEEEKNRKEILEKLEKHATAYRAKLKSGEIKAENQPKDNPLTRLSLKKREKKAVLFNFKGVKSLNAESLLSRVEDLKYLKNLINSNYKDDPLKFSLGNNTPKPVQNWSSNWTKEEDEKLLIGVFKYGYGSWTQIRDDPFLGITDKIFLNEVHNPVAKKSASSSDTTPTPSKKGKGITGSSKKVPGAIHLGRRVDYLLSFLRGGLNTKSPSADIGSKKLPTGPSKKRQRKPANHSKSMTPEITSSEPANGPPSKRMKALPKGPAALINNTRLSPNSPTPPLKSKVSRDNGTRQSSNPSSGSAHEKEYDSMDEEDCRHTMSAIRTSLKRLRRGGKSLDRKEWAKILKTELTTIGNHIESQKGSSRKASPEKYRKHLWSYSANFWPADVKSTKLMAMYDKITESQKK
SMILES,Percent Effect [1] [%],Percent Effect [2] [%],Percent Effect [3] [%],Percent Effect [4] [%],Percent Effect (Trypanosoma cruzi) [%],Percent Effect ([5]; 30 µM) [%],Percent Effect ([5]; 33.3 µM) [%],Percent Effect [6] [%],Percent Effect (Homo sapiens) [%],Percent Effect [7] [%],Percent Effect [8] [%],Percent Effect [9] [%],PXC50 ([10]; MAX_EFFECT 8.551068884),PXC50 ([10]; MAX_EFFECT 14.26056338),PXC50 ([10]; MAX_EFFECT 4.275534442),PXC50 ([10]; MAX_EFFECT 11.79577465),PXC50 ([10]; MAX_EFFECT 10.70496084),PXC50 ([10]; MAX_EFFECT 13.5770235),PXC50 ([10]; MAX_EFFECT 15.66901408)
CN(Cc1ccccn1)C(=O)[C@]12COC[C@H]1CN(Cc1cnn(C)c1)C2,-1.75,2.67,0.223,6.55,1.16,5.95,-52.5,3.93,-7.69,2.08,7.5,-8.12,,,,,,,
c1ccc(COC2CCN(c3cncc(-n4cccn4)n3)CC2)cc1,-2.59,5.41,-5.76,-7.06,4.3,,2.08,19.2,14.3,8.91,13.4,-2.69,< 4,< 4,,,,,
Cn1cnnc1C1CCN(c2cncc(-n3cccn3)n2)CC1,-2.06,8.11,-2.17,-0.628,0.781,,2.92,13.8,-3.56,5.94,8.54,-8.65,,,< 4,< 4,,,
Cc1nc(NCc2nnc(C)n2C)c2c(CC(C)C)csc2n1,,,1.71,,,,,,,,,,,,,,< 4,< 4,
CNC(=O)[C@H]1C[C@@H]2CN(C(=O)c3cscn3)C[C@@H]2N1S(C)(=O)=O,-2.22,5.33,0.103,9.01,-4.05,4.87,-27.1,5.64,-13,4.17,-52.5,-3.61,,,,,,,
Cc1ccc(CN2CCC(F)(F)C3(CCN(c4cnccn4)C3)C2)o1 (stereo unspecified),-2.38,2.7,11.5,1.13,0,,3.33,-3.13,0.47,5.94,3.66,-2.36,< 4,,,,,,< 4
